For 35 molecules, inhibition results are on record in ChEMBL document CHEMBL3433997, “St. Jude Leishmania screening dataset” (2016).

Holding throughout (format): functional
For experiment [1], the target named is Solute carrier family 2, facilitated glucose transporter member 1 (Homo sapiens) (UniProt P11166). The experiment can be described thus: ST_JUDE_LEISH: Cytotoxicity at 2uM final concentration against transgenic Leishmania Mexicana promastigotes LmGLUT1 that are glucose transport deficient and complemented with the human glucose transporter GLUT1. Activity is measured by DNA content using SYBR green in vitro.
Solute carrier family 2, facilitated glucose transporter member 1 (Homo sapiens), sequence (P11166 whole entry): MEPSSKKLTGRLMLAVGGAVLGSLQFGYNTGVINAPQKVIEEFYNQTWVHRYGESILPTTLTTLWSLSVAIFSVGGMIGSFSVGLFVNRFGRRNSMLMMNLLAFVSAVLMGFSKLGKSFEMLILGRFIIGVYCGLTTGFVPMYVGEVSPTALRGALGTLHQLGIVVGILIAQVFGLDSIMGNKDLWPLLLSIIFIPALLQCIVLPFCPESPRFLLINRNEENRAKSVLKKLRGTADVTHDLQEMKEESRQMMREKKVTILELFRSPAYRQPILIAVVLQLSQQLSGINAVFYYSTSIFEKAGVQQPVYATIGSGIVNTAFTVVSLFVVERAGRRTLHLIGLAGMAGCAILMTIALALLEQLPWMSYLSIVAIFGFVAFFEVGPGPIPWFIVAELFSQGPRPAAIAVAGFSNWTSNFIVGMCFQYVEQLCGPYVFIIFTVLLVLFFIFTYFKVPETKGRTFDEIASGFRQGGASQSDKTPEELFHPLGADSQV

Experiment [2] addresses Hexose transporter 1 (Plasmodium falciparum) (UniProt O97467). The experiment in a line: ST_JUDE_LEISH: Cytotoxicity at 2uM final concentration against transgenic Leishmania Mexicana promastigotes LmPfHT that are glucose transport deficient and complemented with the Plasmodium falciparum hexose transporter. Activity is measured by DNA content using SYBR green in vitro.
In experiment [3] the target is Glucose transporter (Leishmania mexicana) (UniProt O61059). The experiment in a line: ST_JUDE_LEISH: Cytotoxicity at 2uM final concentration against transgenic Leishmania Mexicana promastigotes LmGT2 that are glucose transport deficient and complemented with the L. Mexicana glucose transporter 2. Activity is measured by DNA content using SYBR green in vitro.

Regarding `CC(=O)Nc1nc(C(=O)Nc2cccc(-c3ccc4c(cnn4CC4CC4)c3)c2)cs1`, the inhibition – broadly, the drop in the measured response relative to a control, in per cent – in experiment [1] is 1.74%; in experiment [2] it was 1.84%; in experiment [3], 2.13%.
In the same order, the values of `CC(C)c1ccc(NC(=O)NC2CCN(CCCCCN(C)C(=O)/C=C/c3ccc(Cl)c(Cl)c3)C2)cc1` (stereo not given) are 5.33%, 7.26% and 6.41%.
In the case of `CCc1c(C)nc(-n2nc(C)cc2NC(=O)C(CC)c2ccccc2)[nH]c1=O` (stereo not given), the inhibition in experiment [1] is 18.6%; in experiment [2], 7.02%; in experiment [3], -2.05%.
In the same order, the values of `COc1cc(Cc2cnc(N)nc2N)ccc1Oc1ccc(N)cc1` are 1.44%, 0.48% and 0.97%.
Turning to `CC(C)(C)c1ccc(CN2CCCCC(NC(=O)c3cc(-c4cccc(Cl)c4)cs3)C2)cc1` (stereo not given), the inhibition in experiment [1] was -0.16%; in experiment [2] it was -0.87%; in experiment [3] it was -6.21%.
For the molecule `CCOc1ccc(C(=O)N2CCOC(CCN3CCC(c4ccccc4)CC3)(c3ccc(Cl)c(Cl)c3)C2)cc1` (stereo not given), the inhibition in experiment [1] was 3.91%; in experiment [2], 3.91%; in experiment [3] it was 4.6%.
As for `CCC(O)(C#Cc1c(C)nc(N)nc1N)CC`, the inhibition in experiment [1] was 2.19%; in experiment [2], 2.72%; in experiment [3] it was -0.68%.
Taken in the same sequence, the figures for `CC(C)c1ccc(NC(=O)c2ccc(CN3CCCN(Cc4cccc(O)c4)CC3)cc2)cc1` were 2.95%, 4.76% and 5.15%.
In the same order, the values of `COc1ccc2nc(C)cc(NCc3cccc4ccccc34)c2c1` are 2.2%, 3.81% and -0.28%.
`O=C(NCCCN1CCC(Cc2ccccc2)CC1)c1cc2c(Cl)nc3ccccc3c2s1`: the inhibition in experiment [1] was 0.05%; in experiment [2], 1.9%; in experiment [3], -0.45%.
In the same order, the values of `Cc1cc(N[C@@H](CC(C)C)C(=O)Nc2ccccc2)nc(NCCc2ccc(F)cc2)n1` are 4.85%, 1.97% and 1.72%.
Taken in the same sequence, the figures for `Cc1ccccc1/N=C1\NC(=S)N(c2cccc(C(F)(F)F)c2)C12CCC(C(C)(C)C)CC2` (stereo not given) were 2.78%, 2.68% and 2.58%.
With `Cc1cccc2nc(-c3ccc(-c4ccc(CN5CCCC5CN)cc4)cc3)[nH]c12` (stereo not given), the inhibition was 6.95% in experiment [1], 6.96% in experiment [2] and 4.26% in experiment [3].
In the same order, the values of `N=C(N)c1ccc2[nH]c(-c3cc4cc(C(=N)N)ccc4o3)cc2c1` are 2.26%, 2.36% and 1.58%.
In the same order, the values of `Cc1cccc2nc(-c3ccc(-c4ccc(NC(=O)c5cncn5C)cc4)s3)[nH]c12` are 11.3%, 9.8% and 7.26%.
Take `Cc1cc(=O)c(-c2ccc(Oc3cccc(Cl)c3)cc2)c(C)[nH]1`: the inhibition in experiment [1] was 6.01%; in experiment [2], 5.62%; in experiment [3], 2.24%.
`O=S(=O)(Nc1cc2c(cc1OCc1ccccc1)CCN(C1CCC1)CC2)c1ccc(-c2ccc(Cl)cc2)cc1`: the inhibition in experiment [1] is 1.72%; in experiment [2] it was 2.61%; in experiment [3], -1.11%.
Taken in the same sequence, the figures for `CCc1sc(N2CCC(C)CC2)nc1C(=O)Nc1ccc(F)cc1C(F)(F)F` were 2.29%, 3.34% and 0.26%.
For the molecule `Cc1onc(-c2c(F)cccc2Cl)c1C(=O)Nc1ccccc1I`, the inhibition in experiment [1] was determined as 2.35%; in experiment [2] it was 2.24%; in experiment [3] it was 2.12%.
Taken in the same sequence, the figures for `COc1ccc2nccc([C@@H](O)CN3CCC(NCc4cc5ccccc5cn4)CC3)c2n1` were 12.2%, 17.3% and 7.09%.
Taken in the same sequence, the figures for `N#Cc1ccc(CN2CCCN(c3ccc(NC(=O)c4ccc(F)cc4)cc3)CC2)cc1` were 2.88%, 3.32% and 0.81%.
In the same order, the values of `O=C(CCCc1ccccc1)Nc1cccc(N2CCC(N3CCN(c4ccccc4O)CC3)CC2)c1` are 11.8%, 7.32% and 7.72%.
As to `COCCNCc1ccc(-c2cccc(CN(C(=O)NCCc3ccccc3)C3CCN(Cc4ccccc4)CC3)c2)cc1`, the inhibition was 1.13% in experiment [1], -0.26% in experiment [2] and -1.5% in experiment [3].
As to `O=C(Nc1ccc2c(c1)CCN(C1CCC1)CC2)c1ccc(-n2ccnc2)cn1`, the results for the inhibition in experiment [1], in experiment [2] and in experiment [3] were 1.81%, 2.97% and 2.28%, respectively.
In the same order, the values of `C[C@@H](COc1ccccc1)NCC(O)c1ccc([N+](=O)[O-])c(OCc2ccccc2)c1` (stereo not given in full) are 0.54%, 0.96% and 0.1%.
As for `O=C(Nc1cccc(-c2ccc(-c3nc4cc(C(F)(F)F)ccc4[nH]3)cc2)c1)Nc1ccc(F)c(F)c1F`, the inhibition in experiment [1] was -0.86%; in experiment [2], 0.2%; in experiment [3], 0.37%.
In the same order, the values of `Fc1cccc(COc2ccc(Nc3ncnc4sc(C#CC5CCCCN5)cc34)cc2Cl)c1` (stereo not given) are 3.03%, 1.13% and -0.16%.
In the same order, the values of `CC(=O)Nc1cccc(Nc2nccc(Nc3ccc(Oc4ccccc4)cc3)n2)c1` are 1.64%, 2.76% and -0.82%.
Take `CCCc1cc(OCCCOc2ccccc2)ccc1OCCCON1C(=N)N=C(N)NC1(C)C`: the inhibition in experiment [1] was 20.6%; in experiment [2] it was 26.8%; in experiment [3], 14%.
Taken in the same sequence, the figures for `COCCCC1C(=O)OC2CCCC21` (stereo not given) were 0.19%, 3.28% and 2.52%.
In the same order, the values of `Nc1ccnc2ccc(OCCCCCCc3ccccc3)cc12` are -1.77%, -1.93% and -1.14%.
On to `COc1ccc(N2CCN(CCCCNC(=O)c3ccc(NC(=O)c4ccc(Cl)cc4)cc3)CC2)c(OC)c1`, for which the figures for the inhibition in experiment [1], in experiment [2] and in experiment [3] were 9.13%, 8.66% and 8.5%, respectively.
Taken in the same sequence, the figures for `CN(C)c1ccc(-c2ccc(C(=O)NC3CCN(Cc4cccc(C(F)(F)F)c4)CC3)s2)cc1` were 4.91%, 6.03% and 3.55%.
In the same order, the values of `O=C1COc2ccc(S(=O)(=O)N3CCC[C@@H]3CCN3CCC(c4c[nH]c5cnccc45)CC3)cc2N1` are 0.76%, 0.68% and 2.12%.
In the same order, the values of `CCNc1cc(C(=O)N[C@@H](Cc2ccccc2)[C@H](O)CNC2CCC(C(C)(C)C)CC2)cc(N2CCCC2=O)c1` (stereo not given in full) are 0.78%, 1.1% and -2.55%.
